Consider 99 compounds from PubChem BioAssay AID624417 (National Center for Advancing Translational Sciences (NCATS), 2012).

Each structure is given as a SMILES string. Hit rate of the full screen: of about 410,000 compounds, about 6,400 (1.6%) were called active. A call without a number means that no potency is given here. Another 20% or so got no clear call; they are omitted. The call rests on the fitted dose curve; in most records, active means well fitted inhibition curve with a large enough effect; inconclusive means small, poorly fitted or top-dose-only effect; inactive means no such curve, though single readings can be large or run the other way. Only a selection was taken, and actives are over-represented in it overall.
Potency means the concentration at half of the fitted maximal effect.

The assay deals with Glucagon-like peptide 1 receptor (Homo sapiens) (UniProt P43220). Briefly: qHTS of GLP-1 Receptor Inverse Agonists (Inhibition Mode). Further: nearly all actives have a fitted effect of over 55% in size. As to conditions: HEK293 GLP-1R CRE-luciferase, luminescence, 24 h, GLP-1R form is constitutively active; series mostly up to 38.3 µM. In outline: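 Using stably transfected HEK293 (constitutively active GLP-1R, cAMP-luciferase reporter), compounds were incubated 24 hr and luciferase measured by luminescence.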
Glucagon-like peptide 1 receptor (Homo sapiens), sequence (P43220 whole entry, looked up): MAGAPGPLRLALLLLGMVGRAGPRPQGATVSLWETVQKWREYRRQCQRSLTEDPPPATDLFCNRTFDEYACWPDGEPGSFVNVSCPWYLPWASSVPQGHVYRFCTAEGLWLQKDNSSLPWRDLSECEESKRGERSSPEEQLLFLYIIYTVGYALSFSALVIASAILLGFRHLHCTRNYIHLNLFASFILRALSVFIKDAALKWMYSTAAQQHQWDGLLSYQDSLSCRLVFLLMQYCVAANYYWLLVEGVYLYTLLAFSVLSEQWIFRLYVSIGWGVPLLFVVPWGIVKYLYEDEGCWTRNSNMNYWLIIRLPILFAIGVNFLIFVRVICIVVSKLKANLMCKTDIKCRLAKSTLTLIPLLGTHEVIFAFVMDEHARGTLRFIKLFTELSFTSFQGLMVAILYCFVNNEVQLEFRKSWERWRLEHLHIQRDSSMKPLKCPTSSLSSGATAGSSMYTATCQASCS
(In general: Quantitative high-throughput screening tests each substance at several concentrations.)
`Cc1nc(N2CCC(C)CC2)c2c(C)c(C(=O)Nc3cc(F)ccc3C)sc2n1`: the Potency was 10 µM (active).

With `COc1cc(C=C(OC(C)=O)c2ccc3c(c2)OCO3)cc(OC)c1OC`, the Potency entry was “inactive”.

Consider `CC1CN(C(=O)c2cccc(NS(=O)(=O)c3ccc(Br)cc3)c2)CC(C)O1` (centres undefined), for which the Potency result was “inactive”.

Turning to `Cc1c(NC(=O)CSc2cccc3cccnc23)c(=O)n(-c2ccccc2)n1C`, the Potency was 5.62 µM (active).

In the case of `CCCS(=O)(=O)NC(=O)C1(C)CCCN(C(=O)c2cc(C)on2)C1` (centres undefined), the Potency result is “inactive”.

Turning to `C=CCOC(=O)c1ccccc1C(=O)OCC=C`, the Potency entry is “inactive”.

Regarding `O=C(NCCS(=O)(=O)N1CCN(c2ccccc2)CC1)c1cc(=O)c2ccccc2o1`, the Potency entry was “inactive”.

With `COC(=O)[C@]12CCCCC=C1N(Cc1ccco1)C(=O)[C@H](CC(=O)NCC1CCCCC1)C2`, the Potency entry is “inactive”.

Consider `O=C(COC(=O)CCc1c[nH]c2ccccc12)Nc1cccc(Cl)c1`, for which the Potency result was “inactive”.

`O=C(COc1ccc(S(=O)(=O)N2CCCC2)cc1[N+](=O)[O-])N1CCCCC1`: the Potency result is “inactive”.

`COc1ccc(C(=O)OCC(=O)Nc2cc(C)on2)cc1F`: the Potency result is “inactive”.

As for `Cc1ccc(CN2CCc3nc(N4CCN(C)CC4)ncc3C2)cc1`, the Potency is 7.94 µM (active).

Turning to `COC(=O)c1ccc2nc(-c3cccc(Br)c3)c(Cc3ccc(OC)cc3C)n2c1`, the Potency entry is “inactive”.

In the case of `O=[N+]([O-])c1ccc(CN2CC(N3CC=CC3)CS2(=O)=O)cc1` (centres undefined), the Potency entry was “inactive”.

As to `CCOc1ccc(NC(=O)CCS(=O)(=O)c2cccc3nsnc23)cc1`, the Potency entry was “inactive”.

Take `C[C@@H]1CN([C@@H](C)CO)C(=O)c2c(c3ccccc3n2C)-c2ccccc2CO[C@H]1CN(C)C(=O)C1CC1`: the Potency entry was “inactive”.

Regarding `O=C(c1ccc(-c2ccccc2)cc1)C1CCCN(C(=O)c2cncs2)C1` (centres undefined), the Potency result is “inactive”.

On to `C[C@H]1CN([C@@H](C)CO)C(=O)c2cc(-c3ccccc3F)cnc2O[C@H]1CN(C)C(=O)C1CCOCC1`, for which the Potency result is “inactive”.

Take `CCOCCCNCc1ccc(OCc2ccc(F)cc2)c(OC)c1`: the Potency was 1.12 µM (active).

On to `CC1=NN(C(=O)c2ccccc2Br)C(O)(c2cccnc2)C1` (centres undefined), for which the Potency result was “inactive”.

On to `CCC(C)Sc1nc2c(c(=O)[nH]c(=O)n2C)n1CC(O)COc1cccc2ccccc12` (centres undefined), for which the Potency entry was “inactive”.

For the compound `CCNC(=O)C1(C)CCCN(Cc2noc(-c3ccccc3OC)n2)C1` (centres undefined), the Potency entry was “inactive”.

For the compound `COc1ccc(C(=O)Nc2sc(C)c(C)c2CN2CCOCC2)cc1`, the Potency result was “inactive”.

In the case of `CC(C)(C)C(=O)COC(=O)c1cc(S(=O)(=O)N2CCCCC2)ccc1N1CCOCC1`, the Potency entry was “inactive”.

`O=C(CCNC(=O)c1ccccc1Cl)NCc1ccco1`: the Potency result was “inactive”.

Turning to `CCCN(CC(=O)Nc1ccccc1C)C(=O)c1ccc2[nH]c3c(c2c1)CC(C)CC3` (centres undefined), the Potency is 5.62 µM (active).

With `Cc1ccc(S(=O)(=O)N(C)C)cc1NC(=O)COC(=O)c1c(C)noc1C`, the Potency result was “inactive”.

As to `O=C(N/N=C/c1ccc(OCc2ccccc2)cc1)c1ccc(O)cc1`, the Potency was 2.82 µM (active).

Consider `COc1ccccc1NS(=O)(=O)c1ccc(C)c(C(=O)NCC(c2ccco2)N(C)C)c1` (centres undefined), for which the Potency entry was “inactive”.

On to `COc1ccc(NC(=O)C2(C)Cc3c(-c4ccc(C(N)=O)cc4)ccnc3O2)cc1` (centres undefined), for which the Potency result was “inactive”.

Consider `O=C(Nc1cccc2ccccc12)N1CCN(Cc2ccc3c(c2)OCO3)CC1`, for which the Potency result is “inactive”.

Turning to `CC1(C(=O)NS(=O)(=O)c2cccc(F)c2)CCN1C(=O)Cc1ccc(Cl)cc1Cl` (centres undefined), the Potency entry was “inactive”.

With `Cc1csc(NC(=O)c2ccc(C)s2)n1`, the Potency entry was “inactive”.

Take `Cc1cc(Cl)ccc1OCCCC(=O)NCc1ccccn1`: the Potency entry is “inactive”.

Turning to `COc1ccc(NC(=O)CCCNC(=O)Cn2cnc3sc4c(c3c2=O)CCCC4)cc1OC`, the Potency result was “inactive”.

Consider `CC(=O)c1cccc(-c2cnc3c(NC=O)cc(-c4ccc(N5CCN(C)CC5)cc4)cn23)c1`, for which the Potency result was “inactive”.

On to `CN(C)CCCN(C(=O)c1ccc(S(=O)(=O)N2CCCCCC2)cc1)c1nc2ccc(Br)cc2s1`, for which the Potency was 3.55 µM (active).

On to `Cc1ccc2nc(N(CCN(C)C)C(=O)C3=COCCO3)sc2c1`, for which the Potency result is “inactive”.

With `CCOC(=O)N1CCN(C(=O)c2ccc(S(=O)(=O)Nc3cccc(C(F)(F)F)c3)cc2)CC1`, the Potency entry was “inactive”.

As to `Cc1cc(Cl)ccc1OCCCC(=O)NCc1ccncc1`, the Potency result was “inactive”.

For the compound `CC(=O)c1ccc(Nc2nc(C(N)c3ccccc3Cl)cs2)cc1` (centres undefined), the Potency entry is “inactive”.

In the case of `CC(=O)c1cccc(Nc2ccc3cc(S(=O)(=O)N4CCC(C)CC4)ccc3n2)c1`, the Potency entry is “inactive”.

As to `CCc1nc2ccc(C(=O)NC3CCN(Cc4ccccc4)CC3)cn2c1N(C)CCN1CCOCC1`, the Potency entry is “inactive”.

For `Cc1ccc([N+](=O)[O-])cc1S(=O)(=O)N1CCCN(C)CC1`, the Potency entry was “inactive”.

For the compound `O=C(Nc1cc(Br)ccc1F)c1nc[nH]c1C(=O)NCc1ccccc1`, the Potency entry was “inactive”.

Turning to `O=[N+]([O-])c1cc(Br)c(O)c(/C=N/Nc2nc3ccccc3s2)c1`, the Potency was 4.47 µM (active).

As to `O=S1(=O)CC(N2CCN(Cc3ccccc3F)CC2)CN1Cc1cn(Cc2ccccc2)nn1` (centres undefined), the Potency result was “inactive”.

Turning to `COC(=O)[C@H]1[C@H]2C[C@H]3c4[nH]c5ccccc5c4CCN3C[C@@H]2CC[C@@H]1O`, the Potency entry was “inactive”.

Consider `Cc1c(C(=O)NCC2CC2)sc(=O)n1Cc1cccc(F)c1`, for which the Potency entry was “inactive”.

Regarding `CC1=C(C(=O)N2CCOCC2)CC(CC(=O)NCc2cccs2)C(=O)N1CCCN1CCCC1=O` (centres undefined), the Potency entry was “inactive”.

For the compound `Cc1cc(C(=O)N2CCCC2(C)C(=O)O)c(C)o1` (centres undefined), the Potency entry is “inactive”.

`CC(C)(C)OC(=O)Nc1ccc([C@@H](NC(=O)OC(C)(C)C)C(=O)OC(C)(C)C)cc1`: the Potency result is “inactive”.

In the case of `Cc1ccccc1NC(=O)CSc1nc2ccc(Nc3nc(N4CCOCC4)nc(N4CCOCC4)n3)cc2s1`, the Potency result was “inactive”.

For `COc1cc(/C=C2/C(=O)NN(c3cccc(Cl)c3)C2=O)cc(Br)c1O`, the Potency is 5.01 µM (active).

For the compound `CC(C)C1CC2=C(C(=O)OC(C)(C)O2)C(c2ccc(F)cc2)O1` (centres undefined), the Potency entry is “inactive”.

For the compound `C[C@H]1Cn2cnc(C(=O)N[C@H](C)c3ccccc3)c2C(=O)N1`, the Potency entry is “inactive”.

For `O=C(Nc1cc(F)ccc1F)c1ccc2c(=O)n3c(nc2c1)CCC3`, the Potency entry was “inactive”.

In the case of `Cc1cccc(N2CCN(C(=O)c3ccc4c(c3)CCN4S(=O)(=O)c3ccccc3)CC2)c1C`, the Potency is 7.94 µM (active).

With `O=c1[nH][nH]c2c1[C@H](c1ccc(Cl)cc1)O[C@H](CCc1ccccc1)C2`, the Potency is 10 µM (active).

Regarding `COc1ccc(NC(=O)N(C)C[C@H]2Oc3ncc(C#C[C@@H](C)O)cc3C(=O)N([C@H](C)CO)C[C@H]2C)cc1`, the Potency entry is “inactive”.

`COc1ccc(N2CCN(CCNC(=O)c3nnc(Cc4c(F)cccc4Cl)o3)CC2)cc1`: the Potency entry is “inactive”.

With `COc1ccc(C2(c3ccc(OC)cc3)NC(=O)N(CC(=O)Nc3cc(C)on3)C2=O)cc1`, the Potency result is “inactive”.

For `CC(C)[C@H](NC(=O)c1ccccc1F)C(=O)Nc1cccc(S(=O)(=O)N2CCOCC2)c1`, the Potency entry was “inactive”.

Turning to `Cc1ccccc1CN1C(=O)CSCC1(C)C(=O)Nc1c(C)cccc1C` (centres undefined), the Potency entry is “inactive”.

`COCCCNC(=O)c1ccc(-c2c(C)noc2C)c2ccoc12`: the Potency entry is “inactive”.

Take `Cn1nccc1C(=O)NC1CCCc2c1cnn2-c1ccc(F)cc1F` (centres undefined): the Potency result was “inactive”.

For `Cc1ccc(CNC(=O)CN2CCN(Cc3ccc(Cl)cc3)C2=O)cc1`, the Potency was 7.94 µM (active).

`Cc1[nH]c2ccccc2c1C(=O)CSCC(=O)O`: the Potency result is “inactive”.

On to `Cc1ccccc1C(OCC(O)CN1CCCCC1CCO)c1ccccc1` (centres undefined), for which the Potency is 10 µM (active).

On to `Oc1ccc(-c2nc3ccc(Cl)cn3c2Nc2ccc3c(c2)OCO3)cc1`, for which the Potency result is “inactive”.

As for `OC(COc1ccc(Br)cc1)CN1CCCC1` (centres undefined), the Potency result is “inactive”.

As for `CN(C)C(=O)c1cccc(-c2cnc3c(NC=O)cc(-c4ccc(C(=O)N5CCOCC5)cc4)cn23)c1`, the Potency entry was “inactive”.

In the case of `O=C1C(Sc2cccc(F)c2)=C[C@@]2(O)CC[C@@H](O)[C@]1(Sc1cccc(F)c1)[C@H]2O`, the Potency result was “inactive”.

For the compound `COc1cc(Cl)c(C)cc1NC(=O)CSc1nnc(-c2ccco2)n1CC(C)C`, the Potency entry was “inactive”.

Consider `CCn1c(-c2cccnc2Cl)nc2cc(C)c(C)cc21`, for which the Potency result was “inactive”.

For `Cc1cc(C)cc(C(=O)NCCN2CCOCC2)c1`, the Potency entry was “inactive”.

Turning to `CCc1ccccc1NC(=O)/C(=C/c1ccccc1)c1ccccc1`, the Potency is 11.2 µM (active).

Turning to `O=C1c2ccccc2C(=O)c2c1cccc2N1CCN(CCO)CC1`, the Potency result was “inactive”.

Consider `Cn1cc(CCC(=O)N2CCCC(C(=O)c3ccc(C(C)(C)C)cc3)C2)cn1` (centres undefined), for which the Potency was 10 µM (active).

For `COc1ccc(-c2[nH][nH]c(=O)c2NC(=O)c2ccc([N+](=O)[O-])cc2)cc1`, the Potency result is “inactive”.

With `COc1ccc(-c2nc3ccc(Br)cn3c2Cc2ccc(C)cc2)cc1OC`, the Potency result was “inactive”.

Consider `CN(C)CCN(C(=O)CN1C(=O)c2ccccc2C1=O)c1nc2cc3c(cc2s1)OCCO3`, for which the Potency result was “inactive”.

With `COC(=O)Cc1ccc(OC2(C)CCN(Cc3ccc4c(c3)OCCO4)C2)cc1` (centres undefined), the Potency entry is “inactive”.

`Cc1cc(Cl)ccc1NNC(=O)c1snnc1C`: the Potency was 2 µM (active).

As to `CC(=O)Nc1cccc(-c2cc3nc(NCc4cccnc4)n(C)c(=O)c3s2)c1`, the Potency result is “inactive”.

As to `Cc1cccc(NS(=O)(=O)c2ccc(-c3cnc(C4CC4)o3)cc2)c1`, the Potency was 0.891 µM (active).

Regarding `CCN(CC)S(=O)(=O)c1ccc(Cl)c(C(=O)NC(C)C(c2cccs2)N2CCCC2)c1` (centres undefined), the Potency was 5.62 µM (active).

In the case of `Cc1ccc(NC(=S)N/N=C2/CCCc3c(C)cc(C)cc32)cc1`, the Potency result was “inactive”.

For the compound `Cc1cccc([C@@H]2[C@@H]3C(=O)N(Cc4ccccc4)C(=O)[C@@H]3[C@]3(Cc4ccc(Cl)cc4)C(=O)N(c4cccc(Cl)c4)C(=O)N23)c1`, the Potency entry is “inactive”.

Consider `CC(C)c1cc(Cn2c3ccccc3c(=O)n2C(C)Cn2cc(C3CC3)nn2)on1` (centres undefined), for which the Potency result was “inactive”.

For `Fc1ccc(-c2ccc(CNCc3ccccn3)o2)cc1Cl`, the Potency entry was “inactive”.

`CN1CCN(c2ncc3c(n2)CC(c2ccccc2F)CC3=O)CC1` (centres undefined): the Potency was 3.98 µM (active).

Consider `CN1CCN(C(=O)c2ccc(-c3cc4nc(NCc5cccnc5)n(C)c(=O)c4s3)cc2)CC1`, for which the Potency result is “inactive”.

As to `CCC(=O)N1CCC(C)(C(=O)Nc2cc(OC)c(OC)c(OC)c2)C1` (centres undefined), the Potency entry is “inactive”.

Consider `COc1ccc(NC(=O)CN(C)C(=O)/C=C/c2cn(Cc3ccccc3)nc2-c2cccnc2)cc1`, for which the Potency result was “inactive”.

Take `COc1cccc(-c2cccc(NC(=O)C3CCN(C4CCC4)CC3)c2)c1`: the Potency result is “inactive”.

Consider `S=c1[nH]nc(-c2ccc(Cl)cc2)n1CC1CCCO1` (centres undefined), for which the Potency result was “inactive”.

Regarding `CCCOc1cccc(C(=O)NCCCNC(=O)c2cccnc2)c1`, the Potency result is “inactive”.

Turning to `OC[C@@H]1CN(Cc2ccc(-c3ccccc3)cc2)C[C@H](n2cnc3c(NC4CCCC4)ncnc32)O1`, the Potency was 8.91 µM (active).
